# Bioassay records: PubChem, National Center for Advancing Translational Sciences (NCATS)
# Most compounds without a hit are left out; they make up all but 4.4% or so of the library.
# HPGD inh: blocks human HPGD enzyme activity; P15428; hit rate 4.3% among 150,000; purified HPGD, NADH fluorescence kinetic, PGE2 substrate; Potency, µM, without a hit: at the highest dose activity change, negative = inhibition, most hits filed as inhibitors; active = well fitted inhibition curve with a large enough effect, not every such curve was filed as active; inconclusive = small, poorly fitted or top-dose-only effect, or another doubt; inactive = no such curve, though single readings can be large or run the other way
#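 NADH formation kinetics: reaction with 30 uM PGE2 and 1 mM NAD+ (final), 20 nM enzyme, Tris-HCl pH 8 with Tween 20, after 15 min compound preincubation at room temperature. Fluorescence change, last versus first of five reads.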
# p53ts 32C tox: kills p53ts cells at the permissive temperature | hit rate 0.93% among 130,000 | H1299-p53A138V at 32C, ATP luminescence viability, 24 h | Potency, µM (doses to about 46.1 µM), for inactives: top-dose activity change, negative = cytotoxicity, actives largely listed as cytotoxic | AID 924;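 also: 0% = DMSO and -100% = full killing by reference compound; nearly all actives have a fitted effect of over 55% in size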
#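 Viability by ATPlite luminescence after 24 h compound treatment (up to 46 uM) at the permissive 32C. Cells are H1299 carrying p53 A138V. Scale runs from DMSO basal to 100 uM tamoxifen as full kill; AC50 from Hill fits.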
# p53ts 39C tox: cytotoxicity in p53ts cells at nonpermissive temperature | H1299-p53A138V viability at 39C, ATP luminescence, 24 h | Potency, µM (series often up to 46.1 µM), without a hit: at the highest dose activity change, negative = cell killing, actives largely listed as cytotoxic | hit rate 1.5% among 130,000 | AID 902; also: nearly all actives have a fitted effect of over 55% in size
# ALOX12 inhib: 12-hLO (ALOX12) enzyme inhibition. P18054. purified 12-hLO, xylenol orange hydroperoxide absorbance. Potency, µM (highest dose often 57.1 µM), inactives show top-dose activity change, negative = inhibition, most hits filed as inhibitors. hit rate 0.12% among 150,000; also: nearly all actives have a fitted effect of over 55% in size
# Target sequence (P18054 whole entry, looked up): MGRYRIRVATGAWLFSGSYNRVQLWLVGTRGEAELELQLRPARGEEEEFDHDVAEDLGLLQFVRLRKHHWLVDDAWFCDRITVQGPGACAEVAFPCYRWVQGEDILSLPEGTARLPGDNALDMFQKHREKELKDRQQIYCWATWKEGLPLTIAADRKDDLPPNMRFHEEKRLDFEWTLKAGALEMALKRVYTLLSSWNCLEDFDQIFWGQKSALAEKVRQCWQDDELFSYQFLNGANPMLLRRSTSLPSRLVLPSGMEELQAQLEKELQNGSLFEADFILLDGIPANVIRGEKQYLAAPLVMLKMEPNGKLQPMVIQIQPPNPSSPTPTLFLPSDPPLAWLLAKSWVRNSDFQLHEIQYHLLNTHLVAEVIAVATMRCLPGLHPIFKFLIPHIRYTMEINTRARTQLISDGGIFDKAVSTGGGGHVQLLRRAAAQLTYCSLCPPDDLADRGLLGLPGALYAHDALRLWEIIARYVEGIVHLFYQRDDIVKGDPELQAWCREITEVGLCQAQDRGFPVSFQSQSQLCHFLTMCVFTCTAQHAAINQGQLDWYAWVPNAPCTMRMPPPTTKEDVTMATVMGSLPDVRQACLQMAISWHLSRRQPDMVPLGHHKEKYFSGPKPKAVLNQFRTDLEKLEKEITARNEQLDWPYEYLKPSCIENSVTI
#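 Hydroperoxide output read as Fe(III)-xylenol orange absorbance, 573-to-405 nm ratio, after 30 min reaction with 40 uM arachidonic acid. Enzyme: 150 nM purified human 12hLO, 15 min compound preincubation; 25 mM Hepes pH 7.0, room temperature.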
# * = called active by the depositor; ? = inconclusive; . = no result shown; [ ] = dose if it differs, or a comment. Unless noted, calls follow the shape of the dose curve; as a rule, active = well fitted curve in the direction sought with a large enough effect; inconclusive = small, poorly fitted or top-dose-only effect, or another doubt; inactive = no such curve, though single readings can be large; an effect the other way counts as inactive or inconclusive. Unless noted, % is scaled to controls: 0 for no effect and ±100 for the full control effect; potency is read from the fitted curve at half-maximal effect.
SMILES,HPGD inh,p53ts 32C tox,p53ts 39C tox,ALOX12 inhib
OB(O)c1ccc(Br)cc1,-3.6%,-2.6%,-4.3%,-2.0%
O=C(O)Cn1c(=O)oc2cc(S(=O)(=O)N3CCOCC3)ccc21,.,6.5%,3.7%,.
Cn1c(=O)[nH]c(=O)c2c1nc(CN1CCN(c3cccc(Cl)c3)CC1)n2CCCc1ccccc1,-6.1%,5.01µM*,3.98µM*,-2.4%
CC12CN3CC(c4ccccc4)(CN(C1)C3c1ccc(Cl)cc1)C2=O (stereo unspecified),.,-7.1%,-9.3%,.
COc1ccccc1OCCCCOc1ccccc1C(C)=O,-7.6%,.,.,-1.0%
Cc1ccc2nc(-c3c[nH]c4ccccc34)c(Nc3ccccc3C)n2c1,.,-0.9%,6.1%,.
CCCCCCCCCCCCCCCC(=O)NCCc1ccc(O)c(O)c1,-4.7%,13.1%,-14.8%,0.6%
COc1ccc(-n2nnc3c(SCc4ccccc4)ncnc32)cc1,15.8µM*,6.4%,-11.4%,-3.8%
O=C(NCc1ccco1)c1cccs1,25.1µM*,-6.9%,-1.7%,-12.4%
COc1ccc(NC(=O)Cn2c(=O)oc3cc(S(=O)(=O)N4CCCC4)ccc32)cc1OC,.,-0.9%,6.6%,.
COc1cc2c(cc1OC)CN(C(=O)c1cc3ccccc3oc1=O)CC2,-1.0%,24.2%,2.6%,-1.1%
Cc1occc1C(=O)NCc1cccs1,?,-13.3%,8.1%,4.9%
Cc1cc(S(=O)(=O)NC2CCCCC2)ccc1OCC(=O)NCc1ccccn1,15.8µM*,1.0%,31.0%,-1.4%
Cc1ccccc1-c1noc(CCC(=O)NCC2CCCO2)n1 (stereo unspecified),15.8µM*,.,.,-7.5%
C/C(N)=C(/C#N)C(=O)CSc1nnc(Nc2ccccc2C)s1,28.2µM*,.,.,-8.0%
O=C(NCC1CCCO1)c1ccc2c(c1)OCO2 (stereo unspecified),2µM*,-6.5%,7.5%,-14.0%
CC(C(=O)Nc1ccccc1)n1nnc2sc3c(c2c1=O)CCCC3 (stereo unspecified),.,1.4%,0.8%,.
O=C(NCCCN1CCOCC1)c1ccc(-n2c(=O)c(=O)[nH]c3ccccc32)cc1,-2.5%,8.4%,1.3%,-1.3%
CC(=O)N(/N=C1\Sc2ccccc2C1=O)c1cccc(C)c1,3.55µM*,.,.,-0.9%
CCCCC(=O)NCCc1c(Cc2ccccc2)[nH]c2ccccc12,15.8µM*,29.5%,0.1%,-6.0%
CCN(CC)C(=O)c1ccc(C)c(Br)c1,17.8µM*,4.2%,3.0%,1.1%
CCN(CC)c1ccc(NS(=O)(=O)c2ccc3c(c2)oc(=O)n3C)c(C)c1,12.6µM*,0.9%,4.4%,-25.8%
COc1ccccc1NC(=O)c1cc2ccccc2o/c1=N\O,22.4µM*,-5.4%,72.6%,-12.4%
Cc1ccc(/C=C(\CCC(=O)O)c2nc3ccccc3s2)cc1[N+](=O)[O-],-8.4%,.,.,-2.8%
COC(=O)c1ccccc1NC(=O)c1ccc(=O)n(Cc2cccc(C)c2)c1,.,-1.3%,-25.4%,.
SMILES,HPGD inh,p53ts 32C tox,p53ts 39C tox,ALOX12 inhib
Oc1cc2c(cc1O)[C@H](c1ccccc1)CNCC2,28.2µM*,-15.3%,-5.1%,-11.1%
Cc1sc(NC(=O)C2CCCO2)c(C(N)=O)c1C (stereo unspecified),28.2µM*,-12.9%,18.2%,0.2%
CC(C)=CCC/C(C)=C/CO/N=C1/C[C@@H](O)[C@@H](O)[C@@H]2[C@@H]3C(=O)N(Cc4ccccc4)C(=O)[C@H]3CC[C@@H]12,.,2.8%[9.22 µM],3.8%[9.22 µM],.
COC(=O)C1=C(C)Nc2nnnn2C1c1cccs1 (stereo unspecified),15.8µM*,.,.,7.6%
COc1ccc(/C=C/C2=C[C@]3(C)C[C@]2(C)[C@H](c2ccc(OC)cc2)CC3=O)cc1,-3.2%,.,.,3.8%
Cc1ccc(C(=O)Nc2cccc(C(=O)N3CCN(C)CC3)c2)cc1,-22.3%,.,.,-2.9%
Cc1cccc(/C=N/n2c(-c3ccncc3)n[nH]c2=S)c1,15.8µM*,.,.,-1.1%
Cc1cccc(Cn2cnc3c(nnn3Cc3ccc(F)cc3)c2=O)c1,14.1µM*,-0.7%,-17.3%,-3.9%
CCc1cc(C(=O)Nc2sc(C)c(CC)c2C#N)no1,.,-5.5%,-17.1%,.
COc1ccc(-n2c(SCC(=O)NCC3CCCO3)nc3ccccc32)cc1 (stereo unspecified),10µM*,.,.,-1.9%
O=C1c2ccccc2C(=O)c2c1ccc(C(=O)N1CCCCC1)c2NCCO,?,.,.,-0.2%
CCCSc1cc(NCCOC(C)=O)c([N+](=O)[O-])c2nonc12,-25.5%,.,.,0.0%
O=C(O)CC1(CC(=O)Nc2ccc3ccccc3c2)CCCCC1,3.98µM*,.,.,-1.8%
O=C(O)CSc1c2c(nc3cc(C(=O)N4CCOCC4)ccc13)CCCC2,3.98µM*,7.8%,0.0%,0.5%
CSC1=N/C(=C\c2c(F)cccc2Cl)C(=O)S1,4.47µM*,.,.,13.8%
Cc1ccc(CNC(=O)c2ccc(Cn3c(=O)c4ccccc4n(CC(=O)Nc4c(C)cc(C)cc4C)c3=O)cc2)cc1,.,15.8µM*,-29.2%,.
CCOC(=O)N1CCN(C(=O)c2ccc3c(SCC(=O)O)c4c(nc3c2)CCCC4)CC1,-4.4%,1.4%,0.1%,-4.0%
CC(C(=O)O)c1ccc(C(=O)c2cccs2)cc1 (stereo unspecified),?,2.9%,-9.5%,0.5%
COc1cccc(CNC(=O)CSc2ncc3c(n2)-c2cc(Cl)ccc2N(C)S3(=O)=O)c1,.,1.9%,5.0%,.
Nn1c(-c2cccs2)nc2sc3c(c2c1=O)CCCC3,?,10µM*,?,-9.2%
COCCCNC(=O)c1ccc2c(=O)n(Cc3ccc4c(c3)OCO4)c(=S)[nH]c2c1,-19.0%,.,.,-4.0%
Cc1nn(-c2ccccc2)c(C)c1/C=N/n1c(-c2ccc(C(C)(C)C)cc2)n[nH]c1=S,?,.,.,-26.9%
CCOC(=O)c1c(-c2ccc(C)cc2)csc1NC(=O)c1cc(=O)c2cc(C)ccc2o1,.,7.5%,7.0%,.
Cc1cccc(CSCCNC(=O)CSCc2ccc([N+](=O)[O-])cc2)c1,-17.0%,.,.,-4.5%
O=C(NC(=S)NNS(=O)(=O)c1ccccc1)c1ccccc1[N+](=O)[O-],20µM*,.,.,-4.0%
SMILES,HPGD inh,p53ts 32C tox,p53ts 39C tox,ALOX12 inhib
O=C(O)CSc1nc(-c2ccc(Cl)cc2)nc2c1oc1ccccc12,15.8µM*,.,.,6.9%
Cc1ccc(NC(=O)Cn2c(=O)ccc3cc(S(=O)(=O)N4CCCC4)ccc32)cc1C,.,-6.9%,-16.3%,.
COc1ccccc1-c1cc(=O)c2cccc(OC)c2o1,?,3.4%,0.1%,-3.6%
CCN(CC)C(=O)c1ccc2nc3ccccc3nc2c1,0.891µM*,.,.,-3.8%
Cc1nn(-c2ccccc2)c(N)c1Sc1ccccc1[N+](=O)[O-],-10.7%,.,10.1%,-3.7%
CCCCC#Cc1ccccc1CC(=O)Nc1ccccc1,-7.1%,8.2%,16.3%,-4.4%
COc1ccc(C(=O)Nc2nc3nc(C)c(Cl)c(=O)n3[nH]2)cc1,.,-5.5%,15.8%,.
CCOC(=O)c1sc2ccccc2c1S(=O)(=O)NCc1ccccc1OC,.,7.4%,-21.1%,.
COc1ccc(C(C)=O)cc1CSCCC(=O)O,28.2µM*,.,.,-5.2%
COc1ccc(-n2nnnc2SCC(=O)c2ccc(O)c(O)c2)cc1,25.1µM*,-15.5%,-25.8%,?
COc1ccc(C(=O)Nc2ccc3c(c2)OCCO3)cc1,-1.7%,6.31µM*,7.08µM*,-4.0%
Cc1ccsc1C(=O)OCC(=O)NCc1ccc2c(c1)OCO2,12.6µM*,-0.8%,-4.7%,-2.9%
CCC(=O)Nc1nc(=S)ss1,10µM*,.,.,3.4%
